# This is a sample that favours compounds with a hit; in the whole collection about 3.3% have one here.
# Sm TGR block – S. mansoni TGR enzyme inhibition; AID 485364; purified TGR, DTNB reduction, TNB absorbance 405 nm; 360,000 tested, 3% active; Potency, µM (top dose mostly 114 µM), hits mostly inhibitors; also: nearly all actives have a fitted effect of over 60% in size
#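 Kinetic colorimetric format: TGR-catalysed, NADPH-driven DTNB reduction monitored via TNB absorbance. Enzyme dispensed at 20 nM; compound exposure 15 min at room temperature before reaction start.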
# AmpC inh no detg – blocks E. coli AmpC beta-lactamase in detergent-free assay; Potency, µM (titrated, usually from 57.1 µM), most hits filed as inhibitors; 330,000 tested, 0.52% active; AmpC nitrocefin hydrolysis, absorbance 480 nm, 0.0001% Triton; AID 485341; P00811; also: nearly all actives have a fitted effect of over 20% in size
# Target sequence (P00811 whole entry, looked up): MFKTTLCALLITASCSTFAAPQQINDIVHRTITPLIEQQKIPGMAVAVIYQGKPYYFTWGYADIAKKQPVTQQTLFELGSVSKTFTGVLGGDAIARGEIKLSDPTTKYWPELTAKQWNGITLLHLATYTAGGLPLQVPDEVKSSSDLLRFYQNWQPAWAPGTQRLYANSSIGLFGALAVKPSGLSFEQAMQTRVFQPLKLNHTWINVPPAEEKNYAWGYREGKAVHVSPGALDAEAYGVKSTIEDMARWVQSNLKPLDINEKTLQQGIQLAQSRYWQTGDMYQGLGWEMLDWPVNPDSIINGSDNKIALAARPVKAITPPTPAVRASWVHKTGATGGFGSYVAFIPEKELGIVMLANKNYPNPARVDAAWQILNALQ
#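 AmpC (5.3 nM in the dispensed reagent) in 20 mM phosphate pH 7.0 with 0.01% (detergent screen) or 0.0001% Triton X-100 was preincubated with compounds for 15 min at room temperature. Nitrocefin was then added from an 800 uM solution, and hydrolysis was followed at 480 nm.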
# AmpC inh detg – inhibitors of E. coli AmpC beta-lactamase with detergent; P00811; AmpC hydrolysis of nitrocefin, absorbance 480 nm, 0.01% Triton; Potency, µM (highest dose often 114 µM), hits mostly inhibitors; 370,000 tested, 0.041% active; also: nearly all actives have a fitted effect of over 25% in size
#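 20 mM phosphate pH 7.0 + 0.01% (detergent screen) or 0.0001% Triton X-100; 5.3 nM AmpC reagent; cpd preinc 15 min RT; nitrocefin (800 uM stock) to start; A480 q20 s × 4 min; Activity was normalised to no-enzyme and no-compound control wells.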
# Hits are given with their value; - = inactive; ? = inconclusive; . = not tested or not shown; ! = repeats disagree; [ ] = remark or other dose. Calls follow the shape of the dose curve; as a rule, active = well fitted curve in the direction sought with a large enough effect; inconclusive = small, poorly fitted or top-dose-only effect, or another doubt; inactive = no such curve, though single readings can be large; an effect the other way counts as inactive or inconclusive.
SMILES,Sm TGR block,AmpC inh no detg,AmpC inh detg
COC(=O)c1ccc(CSc2nnnn2C)o1,-,-,-
O=C(COC(=O)/C=C/c1ccc(Br)o1)Nc1ccc2[nH]c(=O)[nH]c2c1,?,?,-
CCOCCCN(C(=O)Cn1nnc2ccccc21)C(C(=O)NCc1ccco1)c1ccncc1 (configuration not stated),16µM,-,?
O=S(=O)(NCc1ccco1)c1ccc2c(c1)Cc1ccccc1-2,7.9µM,-,-
COc1ccc(NC(=S)Nc2ccccc2)cc1,-,-,-
Fc1ccc(-c2nnc(CSc3nnc4ccccn34)o2)cc1,-,-,-
CCOC(=O)c1sc2nc3n(c(=O)c2c1C)CCCCC3,-,-,?
O=C(C(=O)N1CCc2ccccc2C1)c1cn(CC(=O)N2CCCC2)c2ccccc12,-,-,-
COc1ccc(N2Cc3ccccc3C2)cc1Cl,31.6µM,-,?
Cc1ccc(CNC(=O)CCS(=O)(=O)c2cc(Br)cc3c2N(C(=O)C2CC2)CC3)o1,28.2µM,-,-
CCN(CC)S(=O)(=O)c1ccc2c(c1)N(CC(=O)N1CCN(c3cccc(Cl)c3)CC1)C(=O)CO2,?,.,-
COC(=O)c1sc(N2C(=O)C(O)=C(C(=O)c3ccc(C)o3)C2c2ccc([N+](=O)[O-])cc2)nc1C (configuration not stated),-,-,-
CN(C)c1oc(/C=C/c2cccs2)nc1S(=O)(=O)c1ccccc1,35µM,-,-
COc1ccc(-c2nc(/C=C3\C(C)=Nc4ccccc43)c(O)o2)cc1,45µM,-,-
Cc1csc(CNC(=O)CC2C(=O)NCCN2Cc2ccc(F)cc2Cl)n1 (configuration not stated),-,-,-
COc1cc(CN2CCc3ccc(NC(=O)CCc4ccccc4OC)cc3C2)ccc1O,13µM,-,-
O=C(N/N=C/C(Cl)=C/c1ccc([N+](=O)[O-])cc1)C(=O)Nc1ccccc1C(=O)O,14µM,-,-
COc1ccc(N(C)S(=O)(=O)c2cccc(C(=O)N3CCN(c4ccccc4)CC3)c2)cc1,-,-,-
O=C(COc1ccc(Cl)cc1Cl)Nc1nc2n(n1)C(c1ccccc1)CC(=O)N2 (configuration not stated),-,-,?
O=C(Nc1ccc2c(c1)nc1n2CCOC1)c1ccco1,-,-,-
COc1cccc(N2CCN(CC(=O)Nc3ccccc3C(=O)NCCc3ccccc3)CC2)c1,-,-,-
CCCCNC(=O)C1CCC(Cn2c(=O)c3sccc3n(CC(=O)Nc3ccccc3)c2=O)CC1 (configuration not stated),-,.,-
CCOc1ccc(N2C(=O)CC(Sc3ccccc3C(=O)O)C2=O)c([N+](=O)[O-])c1 (configuration not stated),18µM,-,-
CSc1ncc(C(=O)NCc2ccc(Cl)cc2)c(C(F)(F)F)n1,-,.,-
Cc1ccc(C2=NCCn3nc4cc(C(F)(F)F)ccc4c32)cc1,-,-,-
SMILES,Sm TGR block,AmpC inh no detg,AmpC inh detg
CC(=O)COC(=O)C1CCN(S(=O)(=O)c2cc([N+](=O)[O-])ccc2Cl)CC1,7.9µM,-,-
CC1=C(c2ccc(C(C)C)cc2)S(=O)(=O)N=C1N1CCC(C(=O)NCc2ccccc2)CC1,-,.,-
Cc1ccc(N2C(=O)CC(Sc3nccc(C)n3)C2=O)cc1 (configuration not stated),?,-,-
O=C(O)Cc1sc(Nc2ccc(Cl)cc2)nc1-c1cccs1,-,-[11.4 µM],-
CC(C)(C)c1ccc(C(=O)NC(=S)NCC2CCCO2)cc1 (configuration not stated),?,-,-
Cc1ccccc1OCC(=O)N/N=C/c1ccc([N+](=O)[O-])o1,?,-,-
COC(=O)c1ccccc1NC(=O)CS(=O)(=O)Cc1nc(-c2ccc(C)cc2)oc1C,25µM,-,-
COc1ccc(NC(=O)CN2C(=O)C(c3ccc(C(C)(C)C)cc3)=NC2(C)C)cc1Cl,-,.,-
CC(=O)NC(c1cccs1)c1cc(F)c2cccnc2c1O (configuration not stated),50µM!,-,-
Fc1ccc(Nc2ncnc3sc4c(c23)CCC4)cc1,-,0.32µM,-
Cn1c(=O)c2c(nc(CN3CCN(Cc4ccccc4)CC3)n2CCN2CCOCC2)n(C)c1=O,40µM,-,-
COc1ccc2c(c1)CC(C(=O)Nc1cc(Cl)ccc1C)CO2 (configuration not stated),-,.,-
Cc1ccccc1NC(=O)Cn1c(SCC(=O)Nc2ccc(F)cc2)nc2ccccc21,-,.,-
CCOC(=O)C1CCCN(C(=O)c2ccc(NC(=O)c3nsc4ccccc34)cc2)C1 (configuration not stated),-,.,-
Cc1cccn2c(=O)c(C=O)c(N3CCCCC3)nc12,-,-,-
CCc1ccc(S(=O)(=O)Nc2ccc3[nH]c(=O)sc3c2)cc1,-,.,-
NC(=O)CSc1ncc2c(n1)-c1ccccc1N(Cc1ccccc1)S2(=O)=O,-,.,-
COc1ccccc1NC(=O)C1=C(C)Nc2nc(SCc3ccc(Cl)cc3)nn2C1c1ccccc1Cl (configuration not stated),-,.,-
O=[N+]([O-])c1ccc(/C=N/NC(=S)Nc2ccc(Cl)cc2Cl)s1,45µM,14µM,-
Cc1nn(C)cc1NC(=O)c1cc2nc(-c3ccco3)cc(C(F)(F)F)n2n1,-,-,-
CCOc1ccc(C2C(C(=O)c3ccc(C)o3)=C(O)C(=O)N2c2nc(C)c(C(=O)OC)s2)cc1 (configuration not stated),45µM,-,-
Cc1cccc(C)c1Nc1nnc(SCC(=O)c2ccc3c(c2)NC(=O)CO3)s1,-,25µM,-
Cc1oc(-c2ccc(C(=O)NCc3ccccc3F)cc2)nc1COc1ccccc1,-,.,-
CCOc1cc(CNCc2ccc3c(c2)OCO3)ccc1OC,-,-,-
CC1(OC(=O)C2CCCC2)C(=O)C=C2C=C(c3ccsc3)N(CCc3c[nH]c4ccccc34)C=C2C1=O (configuration not stated),?,-,-
SMILES,Sm TGR block,AmpC inh no detg,AmpC inh detg
CN(C)S(=O)(=O)N1CCC(N2CCN(Cc3ccc(F)cc3)C(=O)C2=O)CC1,-,.,-
CCc1cccc(Nc2cnn(C34C[C@@H]5C[C@@H](CC(CC(=O)O)(C5)C3)C4)c(=O)c2Cl)c1,-,-,-
COc1cccc(C(=O)NCC(c2ccc(N(C)C)cc2)N2CCOCC2)c1OC (configuration not stated),-,.,-
O=C(O)COc1ccc(/C=N/NC(=O)c2ccc(-c3csc(Nc4ccc(Cl)cc4)n3)cc2)cc1,-,-,?
O=C(CN1CCN(c2ccc(O)cc2)CC1)Nc1ccccc1C(=O)NCCc1ccccc1,40µM,-,-
N#Cc1ccc(C(=O)NCc2ccc3c(c2)CCN3C(=O)c2ccc(F)cc2)cc1,-,.,-
COc1cc(CN(C)Cc2ccccc2)cc(OC)c1O,11µM,-,-
COc1cc(CN2CCN(Cc3ccc(SC)cc3)CC2)cc(OC)c1O,10µM,-,-
CCOC(=O)/C=C/C(=O)OCC(=O)Nc1ccc(Cl)cc1Cl,11µM,-[11.4 µM],-
O=C(CN1C(=O)C2(SCC(=O)N2c2ccccc2)c2ccccc21)Nc1ccccc1C(F)(F)F (configuration not stated),-,.,-
CS(=O)(=O)c1ccc(Sc2nc3ccccc3s2)c([N+](=O)[O-])c1,?,-,-
CCCCC1CCC(C(=O)N2CC(=O)Nc3ccc(Br)cc3C2c2ccc(F)cc2)CC1 (configuration not stated),-,.,?
COc1ccc2c(c1)C1(Nc3ccccc3-c3nc4ccccc4n31)C(=O)N2C (configuration not stated),-,-,-
COc1ccc(-c2nc(CS(=O)CC(=O)NCc3ccc(F)cc3)c(C)o2)cc1OC (configuration not stated),?,.,-
